Test results as given in PubChem BioAssay.

test system: not listed separately; test: compounds binding Alexa647 anti-His antibody – biochemical, small-molecule microarray, 635 nm fluorescence, artefact control for SMM control protein annotation, primary screen (AID 1128); details: higher = more signal;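 also: score merges feature fluorescence with signal-to-noise for each printed compound spot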

Structure (SMILES)	composite z-score
COCCCNC(=O)[C@@]1(c2ccc([N+](=O)[O-])cc2)CC(=O)N(C(C)C)[C@@H]1c1ccc(CO)cc1	-0.92
CN1C(=O)C2C=CC(C(O)c3ccc(I)cc3)N(Nc3ccccc3)C2C1=O (stereo not given)	0.276
CCOC(=O)C1=C[C@@H](c2ccccc2)N(S(=O)(=O)c2ccc(C)cc2)[C@H]1c1ccccc1	0.421
CC1CC/C=C\[C@H]2OC34C=CCN(C(C)(C)C)C(=O)[C@H]3N(C(CO)C(C)C)C(=O)[C@@H]4C2C(=O)O1 (stereo not given in full)	-0.0256
COC(=O)[C@@]1(Cc2ccc(F)cc2)[C@H]2c3cc(C(=O)N4CCCC4)n(CC4CC4)c3C[C@H]2CN1C(=O)c1ccccc1	2.46

test system: Human papillomavirus type 1a E7 protein (residues 1-88); test: HPV1a E7 small-molecule binders, primary screen, biochemical, small-molecule microarray, residues 1-88, 635 nm (AID 1129); details: small-molecule microarray binding, fluorescence 635 nm; higher = more signal

Structure (SMILES)	composite z-score
COCCCNC(=O)[C@@H]1c2ccccc2C(=O)N(C2Cc3ccccc3C2)[C@H]1c1ccc(CO)cc1	1
COc1ccc([Si](C)(C)[C@H]2[C@H](CCO)O[C@@]3(C(=O)N(Cc4ccccc4)c4ccc(N5CCOC5=O)cc43)[C@@H]2C)cc1	0.981
C[C@@]12COC[C@]13C=C(Br)[C@H](C2)[C@@]1(CO1)C3=O	-1.59
Nc1cc(Br)ccc1C(=O)O	0.319
COC(=O)[C@@]1(Cc2ccccc2)[C@H]2c3cc(C(=O)N(C)C)n(CCn4cc([N+](=O)[O-])nc4C)c3C[C@H]2CN1C(=O)c1ccccc1	0.858
C=C(/C(=C/C[C@@H](OC(C)=O)c1ccc(CO)o1)c1cc(C(=O)OC)ccc1OC)C(C)C	0.659
CC(C)C(=C=CC[C@H](O)c1cccc(OCCO)c1)CCO	-0.374
C=CCN1C(=O)[C@]2(O[C@H](CCO)[C@@H]([Si](C)(C)c3ccc(OC)cc3)[C@@H]2C)c2cc(NC(=O)c3ccc(OC)cc3)ccc21	0.668
CC(=O)NCCCC[C@@H]1NC(=O)[C@@H]2C[C@H](C(=O)NCCCCCCN)[C@H](c3cccc(OCCO)c3)N2C1=O	0.286
CN(C)CCCCNC(=O)[C@H]1C[C@H]2C(=O)N[C@@H](CCCC[N+](C)(C)C)C(=O)N2[C@H]1c1ccc(O)cc1	-0.454
CC(C)N1CC=CC23O[C@@H]4/C=C\CCCOC(=O)C4[C@H]2C(=O)N(CCCCCCO)[C@@H]3C1=O (stereo not given in full)	-0.808
O=C(CS)NCCCCCCNC(=O)[C@@H]1C[C@@H]2C(=O)NCC(=O)N2[C@@H]1c1ccc(O)cc1	-0.41
COc1ccc([Si](C)(C)[C@H]2[C@H](CCO)O[C@@]3(C(=O)N(Cc4ccccc4)c4ccc(N5C(=O)c6ccccc6Oc6ccccc65)cc43)[C@@H]2C)cc1	0.885
NC(=O)[C@H]1[C@@H]2C(=O)O[C@@H](c3ccccc3)[C@@H](c3ccccc3)N2[C@@H](c2ccc(O)cc2)[C@]12C(=O)Nc1ccccc12	-0.189
[N-]=[N+]=NCc1ccccc1[C@@H]1OC(c2ccc(OCCCO)cc2)=N[C@]1(Cc1ccccc1)C(=O)NCCN1CCOCC1	1.18
O=C1C2C=CC(C(O)c3ccc4c(c3)OCO4)N(Nc3ccccc3)C2C(=O)N1c1ccccc1 (stereo not given)	1.21
O=C(CS)NCCCCCNC(=O)[C@@H]1C[C@@H]2C(=O)N[C@@H](Cc3ccccc3)C(=O)N2[C@@H]1c1cccc(OCCO)c1	1.24
NCCCCCNC(=O)[C@@H]1C[C@@H]2C(=O)N3CCC[C@H]3C(=O)N2[C@@H]1c1ccc(O)cc1	1.18

Structure (SMILES)	composite z-score
COc1cc(NN2C(C(O)c3ccccc3)C=CC3C(=O)N(C)C(=O)C32)cc(OC)c1OC (stereo not given)	1.19
CC=CC(O)C1C=CC2C(=O)NC(=O)C2N1Nc1ccccn1 (stereo not given)	0.497
COCCOC(=O)N1C(=O)[C@@]2(c3ccccc31)[C@H](c1ccccc1OCCO)N1[C@H](c3ccccc3)[C@H](c3ccccc3)OC(=O)[C@H]1[C@@H]2C(N)=O	1.18
COc1cc(NN2C(C(O)c3ccc(I)cc3)C=CC3C(=O)N(c4ccccc4)C(=O)C32)cc(OC)c1OC (stereo not given)	1.24
[N-]=[N+]=NCc1ccccc1[C@@H]1OC(c2ccc(OCCCO)cc2)=N[C@]1(Cc1ccccc1N=[N+]=[N-])C(=O)NCCN1CCOCC1	1.25
C=C(/C(=C/C[C@H](OC(=O)c1ccncc1)c1ccccc1OCCO)c1cnc2ccccc2c1)C(C)C	1.22
C=CCNC(=O)[C@@H]1[C@H]2C(=O)O[C@H](c3ccccc3)[C@H](c3ccccc3)N2[C@H](c2ccc(OCCO)cc2)[C@@]12C(=O)N(C(=O)OCCOC)c1ccc(C#CCCO)cc12	1.17
C=C[C@H](C)[C@H](OC(=O)Nc1ccc(OC)cc1)c1ccc(OCCO)cc1	-0.653
COc1ccc(C#Cc2ccc3c(c2)[C@]2(C(=O)N3)[C@H](C(=O)N3CCCCCCC3)[C@H]3C(=O)O[C@H](c4ccccc4)[C@H](c4ccccc4)N3[C@@H]2c2ccc(O)cc2)cc1	1.21
NCCCCCNC(=O)[C@H]1C[C@H]2C(=O)N[C@@H](Cc3ccccc3)C(=O)N2[C@H]1c1ccc(O)cc1	0.756
CC(C)c1ccc(NN2C(C(O)Cc3ccccc3)C=CC3C(=O)N(c4ccccc4)C(=O)C32)cc1 (stereo not given)	1.11
Cc1ccc(S[C@]2(C(=O)NCc3ccccc3)CC(=O)N(Cc3cc(C(F)(F)F)cc(C(F)(F)F)c3)[C@@H]2c2ccc(CO)cc2I)cc1	-0.774
COCCCNC(=O)[C@@]1(c2ccc([N+](=O)[O-])cc2)CC(=O)N(C(C)C)[C@@H]1c1ccc(CO)cc1	-0.085
CN1C(=O)C2C=CC(C(O)c3ccc(I)cc3)N(Nc3ccccc3)C2C1=O (stereo not given)	1.22
CCOC(=O)C1=C[C@@H](c2ccccc2)N(S(=O)(=O)c2ccc(C)cc2)[C@H]1c1ccccc1	0.574
CC1CC/C=C\[C@H]2OC34C=CCN(C(C)(C)C)C(=O)[C@H]3N(C(CO)C(C)C)C(=O)[C@@H]4C2C(=O)O1 (stereo not given in full)	-0.181
COC(=O)[C@@]1(Cc2ccc(F)cc2)[C@H]2c3cc(C(=O)N4CCCC4)n(CC4CC4)c3C[C@H]2CN1C(=O)c1ccccc1	1.28
